Records with an inconclusive call do not appear. Active and inactive are the calls of the source.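 How the source made its calls, unless noted: active means normalized viability below 100% at a tested concentration; inactive means the rest.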
Assays:
[1] = growth inhibition of DIPG glioma cells, dose response, cell-based, SU-DIPG-XVII, MIPE5.0, CellTiter-Glo, qHTS (AID 1347060; cut-off not given, nearly all actives have AC50 up to about 26 µM;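 on AC50: cells exposed to compound for 48 hours before viability readout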); conditions: SU-DIPG-XVII viability, CellTiter-Glo ATP luminescence
[2] = growth inhibition of DIPG glioma cells, dose response, cell-based, JHH-DIPG-1, MIPE4.0, CellTiter-Glo, qHTS (AID 1347062; cut-off not given, nearly all actives have AC50 up to about 27 µM;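 on AC50: cells exposed to compound for two days before readout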); conditions: JHH-DIPG-1 viability, CellTiter-Glo ATP luminescence
[3] = growth inhibition of DIPG glioma cells, dose response, cell-based, SU-DIPG-IV, MIPE4.0, CellTiter-Glo, qHTS (AID 1347063; cut-off not given, nearly all actives have AC50 up to about 30 µM;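 further: compound exposure lasted 48 hours before the viability readout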); conditions: SU-DIPG-IV viability, CellTiter-Glo ATP luminescence
[4] = viability loss in pontine glioma line – cell-based, SU-DIPG-XXV, MIPE5.0, CellTiter-Glo, qHTS, dose response (AID 1347065; cut-off not given, nearly all actives have AC50 up to about 26 µM;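 further: cells exposed to compound for 48 hours before ATP readout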); conditions: CellTiter-Glo ATP luminescence
[5] = SU-DIPG-VI glioma cell viability, MIPE4.0 library, CellTiter-Glo luminescence, qHTS (AID 1347066; cut-off not given, nearly all actives have AC50 up to about 30 µM;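 further: cells exposed to compound for 48 hours before readout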); conditions: CellTiter-Glo ATP luminescence
[6] = JHH-DIPG-1 glioma cell viability, MIPE5.0 library, CellTiter-Glo luminescence, qHTS (AID 1347067; cut-off not given, nearly all actives have AC50 up to about 26 µM;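 further: cells exposed to compound for 48 hours before readout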); conditions: JHH-DIPG-1 glioma viability, CellTiter-Glo ATP luminescence
[7] = sensitizers of A549 cells to miR-34 induction, primary screen, imaging, A549 dox-inducible miR-34, nuclei and caspase counts (AID 1347080;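 active means compounds whose cell count with miR-34 switched on is under 0.7 times the count with it off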); conditions: A549 miR-34 inducible, Hoechst nuclei count, 48 h
[8] = modifiers of HSF1 nuclear foci, imaging, Selleck Cancer Library (AID 1347162; in the data active means plate-normalised HSF1 focus index below about 0.46); conditions: human cells, at 10 µM; SSMD: measured here: HSF1 foci SSMD mean; cell count: measured here: cell number; plate-normalised HSF1 focus index: stronger effect = lower value
[9] = survival rescue of mitochondrial mutant cells in low glucose, primary screen, MELAS cybrids, Rieske KO mouse fibroblasts, CellTiter-Glo (AID 1508586;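 active means mean z-score across replicates of 1.96 or higher in either the MELAS or the Rieske mutant cell line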;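 further: z relative to plate mean and SD of compound and empty wells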)
[10] = ovarian cancer cell viability with rucaparib, profiling panel, oncology-focused library, rucaparib conditional (AID 1508598); conditions: patient-derived ovarian cancer cells, CellTiter-Glo viability, 144 h, stronger effect = lower value
[11] = growth inhibition of DIPG glioma cells, dose response, cell-based, SU-DIPG-XIII, MIPE5.0, CellTiter-Glo, qHTS (AID 1347064; cut-off not given, nearly all actives have AC50 up to about 23 µM;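 further: cells exposed to compound for 48 hours before the viability read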); conditions: SU-DIPG-XIII viability, CellTiter-Glo ATP luminescence
[12] = SU-DIPG-XXV glioma cell viability, MIPE5.0 library, qHTS (AID 1347068; cut-off not given, nearly all actives have IC50 up to about 30 µM;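 further: cells exposed to compound for 48 hours before viability readout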)
[13] = stronger effect = lower value, cell number ratio, induced over uninduced
[14] = measured here: relative caspase fold change +Dox/-Dox
[15] = measured here: total cells with miR-34 induction, stronger effect = lower value
[16] = measured here: total cells without miR-34 induction

Cn1cncc1[C@@](N)(c1ccc(Cl)cc1)c1ccc2c(c1)c(-c1cccc(Cl)c1)cc(=O)n2C
AC50 [1]: 33.2 µM (active) | AC50 [2]: 23.5 µM (active) | AC50 [3]: 8.33 µM (active) | AC50 [4]: 16.6 µM (active) | AC50 [5]: 18.7 µM (active) | AC50 [6]: 18.6 µM (active) | fold change [7, 13]: 1.1 (inactive) | fold change [7, 14]: 0.725 | cell count [7, 15]: 5030 | cell count [7, 16]: 4560 | SSMD [8]: -8.89 | cell count [8]: 4640 | plate-normalised HSF1 focus index [8]: 0.564 (inactive) | z-score ([9]; MELAS cybrid survival, CellTiter-Glo 48 h, stronger effect = higher value): -0.557 (inactive) | z-score ([9]; Rieske KO mouse fibroblast survival, CellTiter-Glo 72 h): -0.393 | viability ([10]; at 0.000305 µM, OCI-C5x cells, with rucaparib 10 µM, 100% = cells with rucaparib alone): 113% (inactive) | viability ([10]; at 0.000305 µM, OCI-C5x cells, without rucaparib): 115% (inactive) | viability ([10]; at 0.000305 µM, OCI-P5x cells, with rucaparib 20 µM, 100% = cells with rucaparib alone): 102% (inactive) | viability ([10]; at 0.000305 µM, OCI-P5x cells, without rucaparib): 113% (inactive) | viability ([10]; at 0.00122 µM, OCI-C5x cells, with rucaparib 10 µM, 100% = cells with rucaparib alone): 118% (inactive) | viability ([10]; at 0.00122 µM, OCI-C5x cells, without rucaparib): 111% (inactive) | viability ([10]; at 0.00122 µM, OCI-P5x cells, with rucaparib 20 µM, 100% = cells with rucaparib alone): 103% (inactive) | viability ([10]; at 0.00122 µM, OCI-P5x cells, without rucaparib): 109% (inactive) | viability ([10]; at 0.00488 µM, OCI-C5x cells, with rucaparib 10 µM, 100% = cells with rucaparib alone): 115% (inactive) | viability ([10]; at 0.00488 µM, OCI-C5x cells, without rucaparib): 122% (inactive) | viability ([10]; at 0.00488 µM, OCI-P5x cells, with rucaparib 20 µM, 100% = cells with rucaparib alone): 107% (inactive) | viability ([10]; at 0.00488 µM, OCI-P5x cells, without rucaparib): 107% (inactive) | viability ([10]; at 0.0195 µM, OCI-C5x cells, with rucaparib 10 µM, 100% = cells with rucaparib alone): 114% (inactive) | viability ([10]; at 0.0195 µM, OCI-C5x cells, without rucaparib): 123% (inactive) | viability ([10]; at 0.0195 µM, OCI-P5x cells, with rucaparib 20 µM, 100% = cells with rucaparib alone): 98.9% (active) | viability ([10]; at 0.0195 µM, OCI-P5x cells, without rucaparib): 85.9% (active) | viability ([10]; at 0.0781 µM, OCI-C5x cells, with rucaparib 10 µM, 100% = cells with rucaparib alone): 111% (inactive) | viability ([10]; at 0.0781 µM, OCI-C5x cells, without rucaparib): 121% (inactive) | viability ([10]; at 0.0781 µM, OCI-P5x cells, with rucaparib 20 µM, 100% = cells with rucaparib alone): 92.4% (active) | viability ([10]; at 0.0781 µM, OCI-P5x cells, without rucaparib): 67.4% (active) | viability ([10]; at 0.313 µM, OCI-C5x cells, with rucaparib 10 µM, 100% = cells with rucaparib alone): 113% (inactive) | viability ([10]; at 0.313 µM, OCI-C5x cells, without rucaparib): 99.3% (active) | viability ([10]; at 0.313 µM, OCI-P5x cells, with rucaparib 20 µM, 100% = cells with rucaparib alone): 74.4% (active) | viability ([10]; at 0.313 µM, OCI-P5x cells, without rucaparib): 66.7% (active) | viability ([10]; at 1.25 µM, OCI-C5x cells, with rucaparib 10 µM, 100% = cells with rucaparib alone): 101% (inactive) | viability ([10]; at 1.25 µM, OCI-C5x cells, without rucaparib): 104% (inactive) | viability ([10]; at 1.25 µM, OCI-P5x cells, with rucaparib 20 µM, 100% = cells with rucaparib alone): 23.5% (active) | viability ([10]; at 1.25 µM, OCI-P5x cells, without rucaparib): 28.3% (active) | viability ([10]; at 5 µM, OCI-C5x cells, with rucaparib 10 µM, 100% = cells with rucaparib alone): 1.75% (active) | viability ([10]; at 5 µM, OCI-C5x cells, without rucaparib): 5.47% (active) | viability ([10]; at 5 µM, OCI-P5x cells, with rucaparib 20 µM, 100% = cells with rucaparib alone): 0.988% (active) | viability ([10]; at 5 µM, OCI-P5x cells, without rucaparib): 1.42% (active)

O=C(c1ccc(/C=C/c2n[nH]c3ccccc23)cc1)N1CCNCC1
AC50 [1]: 5.9 µM (active) | AC50 [2]: 23.5 µM (active) | AC50 [11]: 8.33 µM (active) | AC50 [4]: 4.68 µM (active)

CCOC(=O)[C@H]1O[C@@H]1C(=O)N[C@@H](CC(C)C)C(=O)NCCC(C)C
outcome [1]: inactive | outcome [2]: inactive | outcome [3]: inactive | outcome [4]: inactive | outcome [6]: inactive | fold change [7, 13]: 0.97 (inactive) | fold change [7, 14]: 0.856 | cell count [7, 15]: 4650 | cell count [7, 16]: 4800

C[C@@H]1COC(Nc2ccc3ncnc(Nc4ccc(OCc5nccs5)c(Cl)c4)c3c2)=N1
AC50 [1]: 20.9 µM (active) | AC50 [2]: 18.7 µM (active) | AC50 [3]: 16.6 µM (active) | AC50 [4]: 20.9 µM (active) | IC50 [12]: 23.5 µM (active)
